Where “and” joins values, the source holds several entries; their conditions need not be identical. Identical values can stand only once. Inconclusive results are not listed. Calls of active or inactive are those of the source. Unless noted, calls come from the whole dose curve; as a rule, active = well fitted curve in either direction with a large enough effect (not every such curve was filed as active); inconclusive = small, poorly fitted or top-dose-only effect, or another doubt; inactive = flat fitted curve, though single readings scatter.
Assays:
[1] = AP1 Signaling Pathway (AID 357); conditions: ME-180 AP-1-bla reporter, EGF-induced, beta-lactamase ratio, 5 h;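 note: ME-180 reporter cells stimulated with EGF at its EC50 level; % is set by controls: 0 for no effect and ±100 for the full control effect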
Procedure, shortened: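 Titration-series screen for positive or negative modulators of EC50 EGF-induced signaling in ME-180 cells carrying an AP-1-driven beta-lactamase reporter. After 5 hours at 37 degrees Celsius, CCF4 460nm/530nm emission ratio gave %Activity; AC50 values derived.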

[2] = biological target: Cytochrome P450 1A2 (Homo sapiens) (UniProt P05177); test: p450-cyp1a2 (AID 410; calls by dose curve; note: potency is the fitted concentration of half-maximal effect;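 for activity change, negative = inhibition: -100% = full effect of reference inhibitor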); conditions: recombinant CYP1A2, luciferin-ME demethylation, luminescence; series mostly up to 57 µM
Procedure, shortened: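 20nM CYP1A2, 100uM Luciferin-ME (=Km), 100mM KPO4; cpd 10 min RT; +NADPH regen, 60 min RT; stop/detect 20 min; luminescence. Normalized to furafylline 57 uM = full inhibition.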

[3] = Stat Signaling Pathway (AID 446); conditions: ME-180 (cervical carcinoma) SIE beta-lactamase reporter, IL-6 stimulated, 5 h; series mostly up to 17.2 µM;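 note: ME-180 cervical cancer cells given 40 pM IL-6 alongside compound; SIE-controlled beta-lactamase reporter measured as 460/530 nm FRET emission ratio; % is set by controls: 0 for no effect and ±100 for the full control effect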
Procedure, shortened: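 Compound effects on IL-6-induced STAT reporter activity were measured in ME-180 cells. After overnight culture, cells were co-treated with 40 pM IL-6 for 5 hrs before beta-lactamase substrate loading at room temperature.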

[4] = NFAT Signaling Pathway (AID 444); conditions: Jurkat NFAT-bla M1, carbachol, beta-lactamase ratio, 5 h;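 note: carbachol stimulus at about its EC50 of 1 µM final; % is set by controls: 0 for no effect and ±100 for the full control effect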
Procedure, shortened: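 Jurkat cells with NFAT-driven β-lactamase reporter and co-expressed M1 receptor, stimulated with carbachol (final 1 uM, ~EC50), compound titration, 5 h at 37 °C. CCF4 loaded 1 h at RT; 460/530 nm ratio gave %activity and AC50.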

[5] = Cell Viability - BJ (AID 421; calls by dose curve;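 note: potency is the fitted concentration of half-maximal effect; cells exposed to compound for 40 hours at 37 °C before readout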); conditions: BJ fibroblast viability, qHTS
Procedure, shortened: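 Luminescent ATP signal (CellTiter-Glo, 20 min at room temperature) served as the read-out of viable BJ cells after 40 hours of compound treatment. Responses were scaled between DMSO and 100 uM tamoxifen, and AC50 values were obtained by Hill modeling.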

[6] = Cell Viability - Jurkat (AID 426;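 active = dose-dependent loss of cell ATP signal giving a full or clear fitted curve, ranked by lower potency value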;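 note: potency is the fitted concentration of half-maximal effect; cells exposed to compound for 40 hours at 37 °C before ATP read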); conditions: qHTS
Procedure, shortened: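 Luminescent ATP read-out (CellTiter-Glo, 20 min at room temperature) after 40 hr compound exposure at 37 °C of Jurkat E6-1 cells, 5000/well. Decreased ATP taken as cytotoxicity; AC50 from standard Hill equation.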

[7] = Cell Viability - Hek293 (AID 427;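 active = compounds whose dose-response curve shows a full or clear partial loss of cell viability, called from curve shape rather than a numeric limit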;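 note: potency is the fitted concentration of half-maximal effect; cells exposed to compound for 40 hours at 37 °C before reading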); conditions: qHTS
Procedure, shortened: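 Luminescent ATP read-out (CellTiter-Glo, 20 min RT) after 40 hr compound exposure at 37 °C in complete medium. Signal normalized to DMSO (basal) and 100 uM tamoxifen (100% inhibition); concentration-response fitted with the standard Hill equation to give AC50.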

[8] = Cell Viability - HepG2 (AID 433; calls by dose curve;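 note: potency is the fitted concentration of half-maximal effect; potency for ATP loss meaning cytotoxicity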); conditions: qHTS
Procedure, shortened: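 Cytotoxicity read as ATP loss (CellTiter-Glo luminescence) after 40 hr compound exposure of HepG2, 1500 cells/well, 37 °C. AC50 by Hill equation; 0% set by DMSO, 100% inhibition by 100 uM tamoxifen.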

[9] = Cell Viability - MRC5 (AID 434; calls by dose curve;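 note: potency is the fitted concentration of half-maximal effect; cells exposed to compound for 40 hours at 37 °C; potency reflects cytotoxicity seen as loss of intracellular ATP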); conditions: MRC5 lung fibroblast viability, qHTS
Procedure, shortened: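 ATP luminescence read-out (CellTiter-Glo, 20 min RT) after 40 hr, 37 °C compound exposure of 1500 MRC5 cells/well. Data normalized to DMSO (basal) and 100 uM tamoxifen (100% inhibition); AC50 from standard Hill equation.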

Cytochrome P450 1A2 (Homo sapiens), sequence (P05177 whole entry, looked up): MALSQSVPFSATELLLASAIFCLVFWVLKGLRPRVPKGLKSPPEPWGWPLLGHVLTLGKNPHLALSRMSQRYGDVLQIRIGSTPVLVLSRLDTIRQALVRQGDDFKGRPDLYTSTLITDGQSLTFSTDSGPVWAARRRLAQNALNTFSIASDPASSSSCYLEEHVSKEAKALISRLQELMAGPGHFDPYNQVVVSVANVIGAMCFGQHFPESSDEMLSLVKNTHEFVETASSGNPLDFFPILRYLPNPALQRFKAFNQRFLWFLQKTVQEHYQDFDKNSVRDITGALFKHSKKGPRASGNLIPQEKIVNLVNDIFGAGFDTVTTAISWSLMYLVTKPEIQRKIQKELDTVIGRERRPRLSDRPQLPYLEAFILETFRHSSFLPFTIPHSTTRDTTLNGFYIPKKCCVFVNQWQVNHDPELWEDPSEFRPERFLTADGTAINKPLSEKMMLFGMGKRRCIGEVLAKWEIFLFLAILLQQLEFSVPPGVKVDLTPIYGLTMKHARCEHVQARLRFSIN

c1cnc(N2CCN(Cc3ccc4c(c3)OCO4)CC2)nc1
inactive: activity change, negative = inhibition ([1]; at 17.2 µM (top of the series)) -7.76% | activity change, negative = inhibition ([1]; at 38 µM (top of the series)) 13.9% | outcome [3]
active: Potency [2] 6.31 µM and 3.16 µM and 2 µM

CC[N+](C)(C)c1cccc(O)c1
inactive: activity change, negative = inhibition ([1]; at 17.2 µM (top of the series)) 1.89% and 0.722% | activity change, negative = inhibition ([1]; at 38 µM (top of the series)) 2.69% | Potency [2] | activity change, negative = inhibition ([4]; at 17.2 µM (top of the series)) -26.4% | activity change, negative = inhibition ([4]; at 38 µM (top of the series)) -18.1% | outcome [3]

CCOC(=O)C1=C(C)NC(C)=C(C(=O)OC)C1c1cccc([N+](=O)[O-])c1 (stereo unspecified)
inactive: activity change, negative = inhibition ([1]; at 17.2 µM (top of the series)) -25.4%

CC(=O)Oc1cc(C(C)C)c(OCCN(C)C)cc1C
inactive: activity change, negative = inhibition ([1]; at 17.2 µM (top of the series)) 7.18% | activity change, negative = inhibition ([1]; at 38 µM (top of the series)) 22.7% | outcome [3]
active: Potency [2] 7.94 µM and 3.16 µM

CCN(CC)CCNC(=O)c1ccc(NC(C)=O)cc1
inactive: activity change, negative = inhibition ([1]; at 17.2 µM (top of the series)) -5.32% | activity change, negative = inhibition ([1]; at 38 µM (top of the series)) 9.43% | Potency [2] | activity change, negative = inhibition ([4]; at 17.2 µM (top of the series)) -13.8% | activity change, negative = inhibition ([4]; at 38 µM (top of the series)) -8.68% | outcome [3]

C[n+]1cc2c3c(ccc2c2ccc4cc5c(cc4c21)OCO5)OCO3
active: activity change, negative = inhibition ([1]; at 17.2 µM (top of the series)) -119% | activity change, negative = inhibition ([1]; at 38 µM (top of the series)) -111% | Potency [2] 3.98 µM and 10 µM | activity change, negative = inhibition ([4]; at 38 µM (top of the series)) -48.1%

CCCC(C(=O)OCCN(CC)CC)(c1ccccc1)c1ccccc1
inactive: activity change, negative = inhibition ([1]; at 17.2 µM (top of the series)) 16.9% | activity change, negative = inhibition ([1]; at 38 µM (top of the series)) 20.9% | Potency [2] | outcome [3]

CN1CCN(CC(=O)N2c3ccccc3C(=O)Nc3cccnc32)CC1
inactive: activity change, negative = inhibition ([1]; at 17.2 µM (top of the series)) -3.75% and 6.17% | activity change, negative = inhibition ([1]; at 38 µM (top of the series)) 9.42% | Potency [2] | outcome [3]
active: activity change, negative = inhibition ([4]; at 17.2 µM (top of the series)) -94.8%

C[C@H](CS)C(=O)N1CCC[C@H]1C(=O)O
inactive: activity change, negative = inhibition ([1]; at 17.2 µM (top of the series)) -1.77% | activity change, negative = inhibition ([1]; at 38 µM (top of the series)) 3.53% | Potency [2] | activity change, negative = inhibition ([4]; at 17.2 µM (top of the series)) 2% | activity change, negative = inhibition ([4]; at 38 µM (top of the series)) -1.57% | outcome [3]

NC(N)=NC(=O)Cc1c(Cl)cccc1Cl
inactive: activity change, negative = inhibition ([1]; at 17.2 µM (top of the series)) 3.24% | activity change, negative = inhibition ([1]; at 38 µM (top of the series)) 6.16% | Potency [2] | activity change, negative = inhibition ([4]; at 17.2 µM (top of the series)) 3.14% | activity change, negative = inhibition ([4]; at 38 µM (top of the series)) 2.06% | outcome [3]

CCCCNC(=O)NS(=O)(=O)c1ccc(C)cc1
inactive: activity change, negative = inhibition ([1]; at 17.2 µM (top of the series)) -5% and 1.1% | activity change, negative = inhibition ([1]; at 38 µM (top of the series)) 6.49% | Potency [2] | Potency [5] > 92 µM | Potency [6] > 92 µM | Potency [7] > 92 µM | Potency [8] > 92 µM | Potency [9] > 92 µM | activity change, negative = inhibition ([4]; at 17.2 µM (top of the series)) -4.27% | activity change, negative = inhibition ([4]; at 38 µM (top of the series)) 12.5% | outcome [3]

CCN(CC)CCOCCOC(=O)C1(c2ccccc2)CCCC1
active: Potency [2] 12.6 µM
inactive: activity change, negative = inhibition ([1]; at 17.2 µM (top of the series)) -7.4% | activity change, negative = inhibition ([1]; at 38 µM (top of the series)) 16.3% | outcome [3]

C#CCN(C)CCCOc1ccc(Cl)cc1Cl
active: Potency [2] 631 nM and 158 nM
inactive: activity change, negative = inhibition ([1]; at 17.2 µM (top of the series)) -12.7% | activity change, negative = inhibition ([1]; at 38 µM (top of the series)) -0.876% | activity change, negative = inhibition ([4]; at 17.2 µM (top of the series)) -4.25% | activity change, negative = inhibition ([4]; at 38 µM (top of the series)) -1.82% | outcome [3]

Cc1nc2ccccn2c(=O)c1CCN1CCC(C(=O)c2ccc(F)cc2)CC1
inactive: activity change, negative = inhibition ([1]; at 17.2 µM (top of the series)) -5.86% | activity change, negative = inhibition ([1]; at 38 µM (top of the series)) 5.6% | Potency [2] | outcome [3]

CCCOc1ccccc1-c1nc2n[nH]nc2c(=O)[nH]1
active: Potency [2] 5.01 µM and 3.98 µM
inactive: activity change, negative = inhibition ([1]; at 17.2 µM (top of the series)) -18.5% | activity change, negative = inhibition ([1]; at 38 µM (top of the series)) -7.91% | activity change, negative = inhibition ([4]; at 17.2 µM (top of the series)) 14.8% | activity change, negative = inhibition ([4]; at 38 µM (top of the series)) 2.4% | outcome [3]

Brc1c(NC2=NCCN2)ccc2nccnc12
inactive: activity change, negative = inhibition ([1]; at 17.2 µM (top of the series)) -0.374% | activity change, negative = inhibition ([1]; at 38 µM (top of the series)) 6.19% | Potency [2] | activity change, negative = inhibition ([4]; at 17.2 µM (top of the series)) 15.8% | activity change, negative = inhibition ([4]; at 38 µM (top of the series)) 1.97% | outcome [3]

CN(C)C(=O)Oc1ccc[n+](C)c1
inactive: activity change, negative = inhibition ([1]; at 17.2 µM (top of the series)) 8.22% | activity change, negative = inhibition ([1]; at 38 µM (top of the series)) 9.9% | Potency [2] | activity change, negative = inhibition ([4]; at 17.2 µM (top of the series)) 4.78% | activity change, negative = inhibition ([4]; at 38 µM (top of the series)) 12% | outcome [3]

C[N+](C)(C)CCCCCCCCCC[N+](C)(C)C
inactive: activity change, negative = inhibition ([1]; at 17.2 µM (top of the series)) 5.88% and 0.653% | activity change, negative = inhibition ([1]; at 38 µM (top of the series)) 6.36% | Potency [2] | activity change, negative = inhibition ([4]; at 17.2 µM (top of the series)) -20.5% and -5.13% | activity change, negative = inhibition ([4]; at 38 µM (top of the series)) -4.26% | outcome [3]

CCN(CC)CCNC(=O)c1cc(S(C)(=O)=O)ccc1OC
inactive: activity change, negative = inhibition ([1]; at 17.2 µM (top of the series)) -0.734% and 2.54% | activity change, negative = inhibition ([1]; at 38 µM (top of the series)) 5.15% | Potency [2] | activity change, negative = inhibition ([4]; at 17.2 µM (top of the series)) -6.77% and -21.4% | activity change, negative = inhibition ([4]; at 38 µM (top of the series)) -5.52% | outcome [3]

CN(C)C(=O)Oc1cccc([N+](C)(C)C)c1
inactive: activity change, negative = inhibition ([1]; at 17.2 µM (top of the series)) 6.9% and 1.34% and 7.06% | activity change, negative = inhibition ([1]; at 38 µM (top of the series)) -1.33% | Potency [2] | activity change, negative = inhibition ([4]; at 17.2 µM (top of the series)) -14.6% and 15.5% and 0.313% | activity change, negative = inhibition ([4]; at 38 µM (top of the series)) 13% | outcome [3]

O=C1NCN(c2ccccc2)C12CCN(CCCC(c1ccc(F)cc1)c1ccc(F)cc1)CC2
active: Potency [2] 12.6 µM
inactive: activity change, negative = inhibition ([1]; at 17.2 µM (top of the series)) -2.84% | activity change, negative = inhibition ([1]; at 38 µM (top of the series)) 1.17% | outcome [3]

From PubChem BioAssay (NCATS)
